Reference: PubChem BioAssay (EPA / NIEHS)
Where “and” joins values, the source holds several entries; their conditions need not be identical. Equal values may be shown once. Records with an inconclusive call do not appear. Some structures have more than one record in an assay (separate samples or runs), and their calls can disagree. Calls of active or inactive are those of the source. How the source made its calls, unless noted: active means hit-call score of the fitted dose curve at least 0.9, where 1 is the maximum; inactive means score below 0.9.

Assays:
DIO1 (gene 1733) = experiment: CCTE_GLTED_hDIO1: CCTE's human Deiodinase 1 (DIO1) Inhibition Assay, Great Lakes Toxicology and Ecology Division (GLTED) Lab (AID 2283987; active means hit-call score of the fitted dose curve at least 0.9, where 1 is the maximum;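 further: isolated human DIO1 enzyme in a cell-free setup rather than cells; enzyme activity read as free iodide liberated from substrate via Sandell-Kolthoff colorimetry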)
Procedure, shortened: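 Inhibition of human deiodinase 1 is scored as reduced iodide liberation after a 3 h enzyme–chemical incubation, detected colorimetrically by the Sandell-Kolthoff reaction against DMSO controls.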

[1] = CCTE_Harrill_HTTr_Viability_MCF7: CCTE's 6-hour Cell Viability Assessment for the High-Throughput Transcriptomics (HTTr) Platform, in MCF-7 cells cultured in DMEM + 10% fetal bovine serum, Harrill Lab (AID 2284010)
Procedure, shortened: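 Viability measured through PI dye exclusion by high-content imaging at 6 h post-dosing.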

[2] = CCTE_Harrill_HTTr_Apoptosis_MCF7: CCTE's 6-hour Apoptosis Assessment for the High-Throughput Transcriptomics (HTTr) Platform, in MCF-7 cells cultured in DMEM + 10% fetal bovine serum, Harrill Lab (AID 2284011)
Procedure, shortened: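 MCF-7 (DMEM + 10% FBS), 384-well; 8-pt dilution series, 6 h chemical exposure; caspase-3/7 activation via CellEvent Caspase 3/7 Green, HCI; bidirectional fit vs DMSO.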

[3] = CCTE_Harrill_HTTr_CellCount_MCF7: CCTE's Cell Proliferation Assessment for the High-Throughput Transcriptomics (HTTr) Platform, Harrill Lab (AID 2284012; active means hit-call score of the fitted dose curve at least 0.9, where 1 is the maximum;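 further: count of Hoechst-stained nuclei per well by high-content imaging in MCF-7 cells; cells exposed to compound for six hours; intended direction is loss of nuclei count meaning fewer cells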)
Procedure, shortened: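 Nuclei counting (Hoechst, high content imaging) in MCF-7 after a 6 h treatment at eight concentrations. Activity fitted bidirectionally, DMSO as negative control.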

[4] = target: Nucleoli Translocation, AR (gene 367) (UniProt P10275); experiment: UPITT_HCI_U2OS_AR_TIF2_Nucleoli_Antagonist: University of Pittsburgh U2OS Androgen Receptor-Transcriptional Intermediary Factor 2 (AR-TIF2) Antagonism High Content Imaging Assay for Nucleoli Translocation (AID 2283997; active means hit-call score of the fitted dose curve at least 0.9, where 1 is the maximum)
Sequence of Nucleoli Translocation, AR (gene 367) (P10275 whole entry, looked up): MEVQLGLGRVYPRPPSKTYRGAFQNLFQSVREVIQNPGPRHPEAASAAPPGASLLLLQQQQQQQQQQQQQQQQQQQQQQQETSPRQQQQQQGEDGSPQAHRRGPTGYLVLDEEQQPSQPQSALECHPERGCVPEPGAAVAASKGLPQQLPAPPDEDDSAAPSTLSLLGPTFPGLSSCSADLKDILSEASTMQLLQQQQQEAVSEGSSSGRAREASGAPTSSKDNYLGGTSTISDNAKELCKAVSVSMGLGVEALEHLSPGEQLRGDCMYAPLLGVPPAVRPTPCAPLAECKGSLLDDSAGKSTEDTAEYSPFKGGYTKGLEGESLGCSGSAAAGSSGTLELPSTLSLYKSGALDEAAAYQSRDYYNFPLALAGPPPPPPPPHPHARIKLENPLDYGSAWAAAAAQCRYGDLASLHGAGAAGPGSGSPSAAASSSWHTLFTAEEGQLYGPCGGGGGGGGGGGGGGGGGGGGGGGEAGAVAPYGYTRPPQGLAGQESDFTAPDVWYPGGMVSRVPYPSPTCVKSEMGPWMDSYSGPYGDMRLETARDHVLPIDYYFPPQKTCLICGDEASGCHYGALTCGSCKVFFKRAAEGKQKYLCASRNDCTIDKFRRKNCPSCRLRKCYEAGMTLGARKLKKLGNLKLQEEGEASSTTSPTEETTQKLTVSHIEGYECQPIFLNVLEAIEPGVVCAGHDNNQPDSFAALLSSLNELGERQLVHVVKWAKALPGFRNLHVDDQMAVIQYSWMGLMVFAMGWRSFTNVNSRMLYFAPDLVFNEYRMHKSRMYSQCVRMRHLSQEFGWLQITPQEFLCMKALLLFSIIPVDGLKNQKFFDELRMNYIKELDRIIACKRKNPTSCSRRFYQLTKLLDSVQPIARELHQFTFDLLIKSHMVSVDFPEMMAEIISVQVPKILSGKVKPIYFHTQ
Procedure, shortened: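 U2OS cells co-expressing red-fluorescent-tagged human AR and green-fluorescent-tagged TIF2, imaged by high-content microscopy for nucleolar red fluorescence. Antagonist mode against DHT; primary screen at 20 uM final (0.2% DMSO).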

[5] = target: Nucleoli Translocation, AR (gene 367) (UniProt P10275); experiment: UPITT_HCI_U2OS_AR_TIF2_Nucleoli_Agonist: University of Pittsburgh U2OS Androgen Receptor-Transcriptional Intermediary Factor 2 (AR-TIF2) Agonism High Content Imaging Assay for Nucleoli Translocation (AID 2283998; active means hit-call score of the fitted dose curve at least 0.9, where 1 is the maximum)
Procedure, shortened: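 Readout is red (AR-RFP) fluorescence localized to nucleoli, measured by high-content imaging and analysed for increase relative to DMSO. Compound series spanned 0.195 to 50 uM final in 0.5% DMSO.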

[6] = target: Ratio of Nucleoli Translocation and Cytoplasm, AR (gene 367) (UniProt P10275); experiment: UPITT_HCI_U2OS_AR_TIF2_Nucleoli_Cytoplasm_Ratio_Antagonist: University of Pittsburgh U2OS Androgen Receptor-Transcriptional Intermediary Factor 2 (AR-TIF2) Antagonism High Content Imaging Assay for Ratio of Nucleoli Translocation and Cytoplasm (AID 2283999; active means hit-call score of the fitted dose curve at least 0.9, where 1 is the maximum;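 further: antagonists lower the DHT-driven ratio of nucleolar to cytoplasmic red signal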)
Sequence of Ratio of Nucleoli Translocation and Cytoplasm, AR (gene 367) (P10275 whole entry, looked up): as above
Procedure, shortened: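 High-content imaging quantifies the red nucleolar:cytoplasmic fluorescence ratio in U2OS cells with AR-RFP and TIF2-GFP. Final concentrations are 20 uM (screen) or 0.195–50 uM (dose response), analysed against DHT as baseline.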

[7] = target: Ratio of Nucleoli Translocation and Cytoplasm, AR (gene 367) (UniProt P10275); experiment: UPITT_HCI_U2OS_AR_TIF2_Nucleoli_Cytoplasm_Ratio_Agonist: University of Pittsburgh U2OS Androgen Receptor-Transcriptional Intermediary Factor 2 (AR-TIF2) Agonism High Content Imaging Assay for Ratio of Nucleoli Translocation and Cytoplasm (AID 2284000; active means hit-call score of the fitted dose curve at least 0.9, where 1 is the maximum;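 further: hits raise the red nucleolar to cytoplasm ratio above vehicle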)
Procedure, shortened: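 U2OS cells expressing RFP-tagged human AR and GFP-tagged TIF2; high-content imaging ratio of nucleolar to cytoplasmic red fluorescence, fitted as gain of signal vs DMSO. Single point at 20 uM final (0.2% DMSO); concentration-response 0.195-50 uM final (0.5% DMSO).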

[8] = CCTE_Shafer_MEA_acute_spike_number: CCTE's Neural Acute Assay for Total Number of Spikes, Shafer Lab (AID 2284008);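 on AC50: curve fitted for decrease in spike count so AC50 reflects inhibitors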
Procedure, shortened: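 Read-out is the total spike count over 40 min, expressed as percent change from each well's own pre-treatment baseline and fitted in the loss direction against DMSO. Rat cortical neurons were exposed at 0.03-40 uM on DIV 13 or 15.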

[9] = CCTE_Shafer_MEA_acute_firing_rate_mean: CCTE's Neural Acute Assay for Mean Firing Rate, Shafer Lab (AID 2284009);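 further: analyzed for loss of signal so actives lower firing rate relative to DMSO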
Procedure, shortened: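 Rat primary cortical neurons on 48-well MEA plates, dosed at 0.03-40 uM on DIV 13 or 15; 40 min spontaneous activity recorded at 37 C before and after compound. Spike rate per electrode averaged per well, expressed as percent change from baseline.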

[10] = CCTE_Shafer_MEA_acute_burst_number: CCTE's Neural Acute Assay for Single-Electrode Bursts, Shafer Lab (AID 2284013)
Procedure, shortened: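 Primary rat cortical neurons on 16-electrode MEA wells, treated on DIV 13 or 15 with compound at 0.03-40 uM. Single-electrode burst count from 40-min recordings at 37 C before and after exposure; percent change from baseline per well, DMSO negative control.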

[11] = CCTE_Shafer_MEA_acute_burst_duration_mean: CCTE's Neural Acute Assay for Mean Burst Duration, Shafer Lab (AID 2284014);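 further: hits are decreases in mean burst duration relative to DMSO controls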
Procedure, shortened: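 Rat primary cortical neurons on 48-well MEA, treated at DIV 13 or 15 with 0.03-40 uM in at least 3 wells. Value is percent change in mean burst duration, comparing 40 min recordings at 37 C before and during exposure.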

[12] = CCTE_Shafer_MEA_acute_interburst_interval_mean: CCTE's Neural Acute Assay for Mean Interburst Interval, Shafer Lab (AID 2284016);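 further: percent change of mean interburst interval versus each well's own pre-dose baseline; curves fitted for decrease in interburst interval relative to DMSO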
Procedure, shortened: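 Percent change in mean single-electrode interburst interval was calculated per well from 40 min recordings before and after compound (0.03-40 uM). Recordings were made at 37 C on rat cortical cultures at DIV 13 or 15, with spikes detected at 8x rms threshold.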

[13] = CCTE_Shafer_MEA_acute_burst_percentage_std: CCTE's Neural Acute Assay for Standard Deviation of Burst Percentage, Shafer Lab (AID 2284018);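 further: fitted in the negative direction so actives lower burst percentage SD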
Procedure, shortened: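 Rat primary cortical neurons on 48-well MEAs, DIV 13 or 15, 37 C. 40-min baseline then 40-min recording with compound (0.03-40 uM); well-level SD of per-electrode burst spike percentage, expressed as percent change from baseline.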

[14] = CCTE_Simmons_MITO_basal_resp_rate: CCTE's HepG2 Seahorse XF Respirometric Screening Assay at Basal Respiratory State, Simmons Lab (AID 2284001); details: actives raise or lower the signal
Procedure, shortened: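 HepG2 oxygen consumption on Seahorse XF96 after compound injection, 7 concentrations 125 nM–100 uM final, reads every 6 min over 72 min. Triplicate biological replicates; bidirectional fit vs DMSO; fenpyroximate and 2,4-dinitrophenol controls.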

[15] = CCTE_Simmons_MITO_max_resp_rate: CCTE's HepG2 Seahorse XF Respirometric Screening Assay at Maximal Respiratory State [uncoupled], Simmons Lab (AID 2284002); details: actives raise or lower the signal
Procedure, shortened: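 Read-out is oxygen consumption rate at maximal respiration, taken after FCCP uncoupling of compound-treated HepG2 cells. Seven final concentrations from 125 nM to 100 uM were tested, each in three biological replicates.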

[16] = CCTE_Simmons_MITO_inhib_resp_rate: CCTE's HepG2 Seahorse XF Respirometric Screening Assay at Inhibited Respiratory State [full ETC block], Simmons Lab (AID 2284006); details: actives raise or lower the signal
Procedure, shortened: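 Inhibited respiration was taken as HepG2 oxygen consumption after rotenone/antimycin A, which followed test-compound and FCCP injections. Chemicals were tested at seven final concentrations from 125 nM to 100 uM. Activity was fitted bidirectionally relative to DMSO.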

[17] = CCTE_Simmons_MITO_viability: CellTiter-Glo Viability Assessment for CCTE's HepG2 Seahorse XF Respirometric Screening Assay [post-hoc], Simmons Lab (AID 2284007; active means hit-call score of the fitted dose curve at least 0.9, where 1 is the maximum;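 on AC50: cells exposed to chemical for 90 min before the ATP read; actives lower ATP signal relative to DMSO baseline meaning reduced viability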)
Procedure, shortened: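 HepG2 cells; test chemical 7 conc. (125 nM–100 uM final) × 90 min; then luminescent ATP detection. DMSO vehicle. Positive control dichlone, 8 conc. from 10 nM to 100 uM final. Loss-of-signal endpoint.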

[18] = CCTE_Harrill_HTTr_Apoptosis_PRF_DMEM_6hr: (Pilot) CCTE's 6-hour Apoptosis Assessment for the High-Throughput Transcriptomics (HTTr) Platform, in MCF-7 cells cultured phenol red-free DMEM + 10% charcoal-stripped fetal bovine serum, Harrill Lab (AID 2283984)
Procedure, shortened: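 MCF-7 cells in phenol red-free DMEM + 10% charcoal-stripped FBS, eight-point dilution series, 6 h exposure. Caspase-3/7 activation imaged by high-content imaging with CellEvent Caspase 3/7 Green; bidirectional fit versus DMSO baseline.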

[19] = CCTE_Harrill_HTTr_Apoptosis_PRF_DMEM_24hr: (Pilot) CCTE's 24-hour Apoptosis Assessment for the High-Throughput Transcriptomics (HTTr) Platform, in MCF-7 cells cultured in phenol red-free DMEM + 10% charcoal-stripped fetal bovine serum, Harrill Lab (AID 2283986)
Procedure, shortened: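 MCF-7 cells in phenol red-free DMEM with 10% charcoal-stripped FBS, exposed 24 h across an eight-point dilution series. Caspase-3/7 activation imaged with CellEvent Green by high content imaging; bidirectional fitting against DMSO.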

Measured: AC50

S=C(S)NCCNC(=S)S.[Mn+2].[S-]C([S-])=NCCN=C([S-])[S-].[Zn+2]
inactive: [1] | [2] | [3]
active: DIO1 (gene 1733) 29.5 µM and 50 µM

CCCOC(=O)c1ccc(C(=O)OCCC)nc1
inactive: [4] | [5] | [6] | [7] | [1] | [2] | [3]

O=C(c1ccccc1)C1CCCCC1
inactive: [4] | [5] | [6] | [7] | [8] | [9] | [10] | [11] | [12] | [13]

CC1(C)C(C=C(Cl)Cl)C1C(=O)OCc1cccc(Oc2ccccc2)c1 (stereo unspecified)
inactive: [4] | [6] | [7] | [8] | [9] | [1] | [2] | [10] | [11] | [12] | [13]

CCOC(=O)NCCOc1ccc(Oc2ccccc2)cc1
active: [14] 21.5 µM | [15] 19.8 µM
inactive: [16] | [17] | [1] | [2]

C=CCOC(Cn1ccnc1)c1ccc(Cl)cc1Cl (stereo unspecified)
active: [14] 24.3 µM | [15] 38.2 µM | [8] 6.09 µM | [9] 6.09 µM | [10] 3.97 µM | [13] 3.32 µM
not listed: DIO1 (gene 1733) | [4] | [5] | [6] | [7]
inactive: all other assays above

CCCCC(CC)CN1C(=O)C2C3C=CC(C3)C2C1=O (stereo unspecified)
active: [14] 25.3 µM | [15] 32.1 µM | [8] 30.1 µM | [9] 30.1 µM | [13] 30.3 µM
inactive: [16] | [17] | [1] | [2] | [10] | [11] | [12]

Cc1nn(C)c(Oc2ccccc2)c1C=NOCc1ccc(C(=O)OC(C)(C)C)cc1
inactive: [18] | [19] | [4] | [5] | [6] | [16] | [17] | [1] | [2] | [3] | [11]
active: [14] 1.15 µM and 1.55 µM | [15] 884 nM and 948 nM | [17] 2.81 µM | [8] 0.00424 µM | [9] 0.00449 µM | [10] 0.003 µM | [12] 0.003 µM | [13] 7.36 µM

S=C([S-])NCCNC(=S)[S-].[Mn+2]
active: DIO1 (gene 1733) 35.7 µM
inactive: [18] | [19] | [1] | [2] | [3]

COC(=O)CSc1cc(N=c2sc(=O)n3n2CCCC3)c(F)cc1Cl
inactive: [4] | [5] | [6] | [7] | [1] | [2]
